In the library only some 7.9% were active in any assay of this set; here they are far more common.
KB-V1 cytotox: kills drug-selected multidrug resistant KB-V1 cells; KB-V1 MDR cells viability, CellTiter-Glo, 72 h; Potency, µM (series often up to 46.1 µM), usual class: cytotoxic; 3.4% of 400,000 active; also: nearly all actives have a fitted effect of over 60% in size
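Compound-treated KB-V1 multidrug-resistant cells, 72 h, 37 degrees C; viability by CellTiter-Glo. Fitted qHTS curves give the values.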
SW480 rerep: induces DNA re-replication in SW480 colon adenocarcinoma cells. SW480 DNA re-replication, Hoechst DNA content imaging, 48 h. Potency, µM (series often up to 46.1 µM), most hits filed as activators. 1.8% of 340,000 active. AID 624297; also: nearly all actives have a fitted effect of over 55% in size
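Quantitative HTS format with DMSO vehicle controls; 48 hr drug incubation at 37 C, then 40 min Hoechst staining and scanning imager measurement at 405 nm excitation.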
HT1080 IDH1KD tx: kills HT-1080 cells with IDH1 knockdown | HT-1080 IDH1 knockdown viability, ATP luminescence, 48 h | Potency, µM (highest dose often 46.1 µM), hits mostly cytotoxic | 2% of 360,000 active | AID 686971
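Viability of IDH1-knockdown HT-1080 fibrosarcoma cells was assessed by CellTiter-Glo after 48 h at 37 °C with titrated compound; concentration-effect curves were classified by fit quality and response size.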
MCF10A rerep: induces DNA re-replication in MCF 10a normal breast cells | MCF 10A DNA re-replication, Hoechst nuclear intensity, 48 h | Potency, µM (titrated, usually from 46.1 µM), actives largely listed as activators | 2.9% of 350,000 active; also: nearly all actives have a fitted effect of over 50% in size
HT1080NT lethal: kills 2HG-producing HT-1080-NT fibrosarcoma cells; HT-1080-NT fibrosarcoma viability, CellTiter-Glo ATP luminescence, 48 h; Potency, µM (titrated, usually from 46.1 µM), hits mostly cytotoxic; 1.6% of 360,000 active;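 also: NT is the 2HG producing partner of a matched IDH1 knockdown line; nearly all actives have a fitted effect of over 55% in size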
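Viability of the 2HG-overproducing fibrosarcoma line after 48 hours of compound exposure at 37 degrees C was determined by luminescence with CellTiter-Glo, and concentration-effect curves were then fitted and categorized.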
KB-3-1 tox: kills parental KB-3-1 adenocarcinoma cells; KB-3-1 viability, CellTiter-Glo ATP luminescence, 72 h; Potency, µM (top dose mostly 46.1 µM), hits mostly cytotoxic; 1.4% of 400,000 active; also: nearly all actives have a fitted effect of over 60% in size
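72 h, 37 °C compound treatment of KB-3-1 parental cells; CellTiter-Glo added, 10 min, luminescence read. Data corrected against DMSO-only plates and normalized before curve fitting.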
Hits are given with their value; n = inactive; u = inconclusive; x = no result given; ! = a repeat was not active. Calls follow the shape of the dose curve; as a rule, active = well fitted curve in the direction sought with a large enough effect; inconclusive = small, poorly fitted or top-dose-only effect, or another doubt; inactive = no such curve, though single readings can be large; an effect the other way counts as inactive or inconclusive.

SMILES | KB-V1 cytotox | SW480 rerep | HT1080 IDH1KD tx | MCF10A rerep | HT1080NT lethal | KB-3-1 tox
c1ccc(C(c2ccccc2)N2CCN(c3nc4ccccc4n4cnnc34)CC2)cc1 | 9.2µM | n | n | 7.3µM | n | 23µM
COc1cc(/C=C2/C(=N)N3C=CSC3=NC2=O)ccc1OCCCOc1ccccc1C | n | n | u | n | n | n
Cc1ccc(SCc2cc(=O)[nH]c(Nc3nc(C)c4ccc(C)cc4n3)n2)cc1 | n | n | n | n | n | n
O=C(O)c1cc(N/N=C/c2cccc3ccccc23)ccc1Cl | n | n | n | 23.1µM | n | n
Cc1cccc(N2CCN(C(=O)c3ccc4[nH]c(C)c(C)c4c3)CC2)c1C | 2.3µM | 3.3µM | 3.7µM | 2.3µM | u | 26µM
Cn1c(CSc2nc3ccccc3n2C)nc2ccccc21 | u | n | n | n | n | n
[2H]c1c([2H])c([2H])c(C(=O)c2sc(N3CCCCCC3)nc2-c2ccccc2)c([2H])c1[2H] | n | n | n | 9.2µM | n | u
Cc1ccc(CNC(=O)CSc2nc3ccsc3c(=O)n2Cc2ccc(C(=O)O)cc2)cc1 | u | n | n | 0.65µM | n | n
CCCCCn1c(=NC(=O)c2cccnc2)c(C#N)cc2c(=O)n3cccc(C)c3nc21 | n | 8.2µM | n | 13µM | n | n
CCCS(=O)(=O)c1nc(S(=O)(=O)c2ccc(C)cc2)c(N2CCN(C)CC2)s1 | n | n | n | n | n | n
O=C1NC(c2ccc(Br)cc2)Nc2ccccc21 (stereo not given) | 6.51µM | u | 11.6µM | 18.4µM | 5.8µM | u
O=C(CCn1c(=O)c2sccc2n(CC(=O)NCc2ccco2)c1=O)NCc1ccccc1 | n | n | n | n | 0.1µM | n
Cc1nnc(NC(=O)c2sc3ccccc3c2Cl)s1 | n | n | n | n | n | n
COc1ccccc1-n1cc(-c2ccc(Br)cc2)[nH]c1=S | n | u | n | n | n | n
CC1CCCCN1Cc1c(O)ccc2c(=O)c(-c3ccc(Cl)cc3)c(C(F)(F)F)oc12 (stereo not given) | n | x | x | x | x | n
CCN(CC)c1cc(C)c2cc(NC(=O)c3ccccc3OC)ccc2n1 | u | u | u | u | u | 18µM!
Cc1ccc(NC(=O)c2ccc(S(=O)(=O)N3CCC(C)CC3)cc2)nc1 | u | n | n | n | u | 26µM
CN(CC(=O)Nc1ccc(Cl)c(C(F)(F)F)c1)C(=O)c1cccc2cccnc12 | 18µM | n | n | n | n | n
CC(C)NC(=O)C1(C)CSCC(=O)N1CC(F)(F)F (stereo not given) | n | x | n | x | n | n
CCN(CC)S(=O)(=O)c1cccc2cccnc12 | n | n | n | n | n | n
COc1ccc(C(=O)CC(=O)C(=O)Nc2ccc(Cl)cc2)cc1 | n | n | u | n | n | n
CSc1nc(C)c2c(n1)N(c1ccc(F)cc1)CC2 | n | n | n | n | n | n
CCOC(=O)[C@]12CCC=C1N(Cc1ccco1)C(=O)[C@H](CC(=O)NCCCN1CCCC1=O)C2 | n | x | n | x | n | n
Cc1ccnc2c1ccc1cccnc12 | u | n | u | u | u | u
CCOc1ccc(/C=C2\SC(=S)NC2=O)cc1OC | n | n | n | n | n | n
SMILES | KB-V1 cytotox | SW480 rerep | HT1080 IDH1KD tx | MCF10A rerep | HT1080NT lethal | KB-3-1 tox
COc1ccc(C(=O)NC(Nc2ccc(C)cc2)C(Cl)(Cl)Cl)cc1 (stereo not given) | 15µM | n | u | n | n | u
O=C(c1cc(C2CC2)nc2ccccc12)N1N=C(C(F)F)CC1(O)C(F)F (stereo not given) | u | n | n | u | n | n
Cc1cc2c(C)cc(=O)[nH]c2cc1NC(=O)CCl | u | 20.6µM | u | 11.6µM | u | u
COc1ccc(NCC(=O)Nc2ccc(C#N)cc2)cc1Cl | n | n | n | n | n | n
N#Cc1ccsc1NC(=O)CN1CCN(S(=O)(=O)c2ccc3ccccc3c2)CC1 | 6.51µM | n | n | n | n | n
O=c1c2oc3ccccc3c2n(Cc2ccccc2F)c(=O)n1Cc1ccccc1 | n | x | x | x | x | n
Cc1oc(-c2ccc(C(=O)NCc3ccccc3Cl)cc2)nc1CN1CCc2ccccc21 | u | x | x | x | x | 5.8µM
Cc1ccc(-c2nc(C)c(CCNC(=O)c3cccs3)s2)cc1 | u | x | x | x | x | n
Cc1ccc(C(=O)/C=C/c2ccc3ncccc3c2)cc1 | n | u | n | 18µM | n | n
Cc1ccc(/C=C2\S/C(=N/S(=O)(=O)c3cccs3)NC2=O)cc1 | n | n | n | n | n | n
COc1ccc2nc(N=Nc3ccc(O)c4ccccc34)sc2c1 | u | u | 5.8µM | 8.2µM | 7.3µM | u
Cc1cccc(N2CCN(c3nc4ccc(C)cc4n4cnnc34)CC2C)c1 (stereo not given) | n | x | x | x | x | n
Cc1cc(-n2c(C)cc(C(=O)CSc3nnc4sc5ccccc5n34)c2C)no1 | u | n | n | n | n | n
N#C/C(=C/c1cccs1)c1ccccn1 | n | n | n | n | n | n
CC(C)NC(=O)Cn1ncn2c(cc3cc(F)ccc32)c1=O | n | x | x | x | x | n
CC1=C(C(=O)N2CCOCC2)CC(CC(=O)NC2CCCC2)C(=O)N1Cc1ccccc1 (stereo not given) | n | x | n | x | n | n
Cc1ccc(Nc2nc(CSc3nnnn3C)cs2)cc1 | 23.1µM | n | n | n | n | n
O=C(Nc1ccc([N+](=O)[O-])cc1Cl)c1cc(Br)ccc1O | 1.84µM | x | x | x | x | 2.31µM
CCc1ccccc1NC(=O)c1cc2c(Cl)nc3ccccc3c2s1 | n | x | x | x | x | n
Cc1ccccc1-c1cc(C(=O)Nc2sc(C(=O)OC(C)C)c(C)c2C#N)c2ccccc2n1 | 8.2µM | u | u | u | u | 5.17µM
COc1ccccc1OCC(O)Cn1c(=N)n(Cc2ccccc2)c2ccccc21 (stereo not given) | u | u | n | u | u | 16µM
COC(=O)c1sc(=S)sc1C(=O)OC | n | n | 31.6µM | u | u | n
O=C(OCc1cccc(Cl)c1)c1cc([N+](=O)[O-])ccc1N1CCOCC1 | u | u | u | u | n | u
Cn1c(=O)[nH]c2cc(-c3noc(-c4ccc(Br)cc4)n3)ccc21 | u | x | x | x | x | n
CC(C)c1ccc(C(=O)NCCCN2CCN(CCCNC(=O)c3ccc(C(C)C)cc3)CC2)cc1 | u | u | u | 23.1µM | 18.4µM | n
CC(C)c1ccc(C(=O)Nc2ccc(N3CCOCC3)cc2)cc1 | n | u | u | 23.1µM | u | u
CC(C)Cn1c([N+](=O)[O-])nc2c1c(=O)[nH]c(=O)n2C | u | u | 16µM | 12µM | 13µM | u
CC1CCN(S(=O)(=O)c2ccc(C(=O)Nc3ccccc3-c3nc4ccccc4[nH]3)cc2)CC1 | 16µM | n | n | n | n | u
